Screening data as filed in PubChem BioAssay.
Most compounds without a hit are left out; they make up all but 1.3% or so of the library.
LRH-1 inv ag = suppresses constitutive activity of human LRH-1 | 360,000 compounds, 0.13% hits | HEK293T StAR-luciferase reporter, LRH-1 transfected, 24 h | inhibition, % at 3.6 µM | O00482;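 active = inhibition above the mean inhibition of all tested compounds plus 3 SD, cut at about 73% in these data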
NCOA3 inh = inhibitors of human steroid receptor coactivator 3 (SRC3); Q9Y6Q9; HEK293 GAL4-SRC3 luciferase reporter, luminescence; inhibition, % at 3.6 µM; 360,000 compounds, 0.17% hits; AID 588352;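 active = inhibition above a per-campaign cutoff, the mean of all compounds plus 3 SD, cut at about 60% in these data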;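 note: higher means less SRC3-driven luciferase light from the GAL4 reporter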
Target sequence (Q9Y6Q9 whole entry, looked up, the tested form may be a part): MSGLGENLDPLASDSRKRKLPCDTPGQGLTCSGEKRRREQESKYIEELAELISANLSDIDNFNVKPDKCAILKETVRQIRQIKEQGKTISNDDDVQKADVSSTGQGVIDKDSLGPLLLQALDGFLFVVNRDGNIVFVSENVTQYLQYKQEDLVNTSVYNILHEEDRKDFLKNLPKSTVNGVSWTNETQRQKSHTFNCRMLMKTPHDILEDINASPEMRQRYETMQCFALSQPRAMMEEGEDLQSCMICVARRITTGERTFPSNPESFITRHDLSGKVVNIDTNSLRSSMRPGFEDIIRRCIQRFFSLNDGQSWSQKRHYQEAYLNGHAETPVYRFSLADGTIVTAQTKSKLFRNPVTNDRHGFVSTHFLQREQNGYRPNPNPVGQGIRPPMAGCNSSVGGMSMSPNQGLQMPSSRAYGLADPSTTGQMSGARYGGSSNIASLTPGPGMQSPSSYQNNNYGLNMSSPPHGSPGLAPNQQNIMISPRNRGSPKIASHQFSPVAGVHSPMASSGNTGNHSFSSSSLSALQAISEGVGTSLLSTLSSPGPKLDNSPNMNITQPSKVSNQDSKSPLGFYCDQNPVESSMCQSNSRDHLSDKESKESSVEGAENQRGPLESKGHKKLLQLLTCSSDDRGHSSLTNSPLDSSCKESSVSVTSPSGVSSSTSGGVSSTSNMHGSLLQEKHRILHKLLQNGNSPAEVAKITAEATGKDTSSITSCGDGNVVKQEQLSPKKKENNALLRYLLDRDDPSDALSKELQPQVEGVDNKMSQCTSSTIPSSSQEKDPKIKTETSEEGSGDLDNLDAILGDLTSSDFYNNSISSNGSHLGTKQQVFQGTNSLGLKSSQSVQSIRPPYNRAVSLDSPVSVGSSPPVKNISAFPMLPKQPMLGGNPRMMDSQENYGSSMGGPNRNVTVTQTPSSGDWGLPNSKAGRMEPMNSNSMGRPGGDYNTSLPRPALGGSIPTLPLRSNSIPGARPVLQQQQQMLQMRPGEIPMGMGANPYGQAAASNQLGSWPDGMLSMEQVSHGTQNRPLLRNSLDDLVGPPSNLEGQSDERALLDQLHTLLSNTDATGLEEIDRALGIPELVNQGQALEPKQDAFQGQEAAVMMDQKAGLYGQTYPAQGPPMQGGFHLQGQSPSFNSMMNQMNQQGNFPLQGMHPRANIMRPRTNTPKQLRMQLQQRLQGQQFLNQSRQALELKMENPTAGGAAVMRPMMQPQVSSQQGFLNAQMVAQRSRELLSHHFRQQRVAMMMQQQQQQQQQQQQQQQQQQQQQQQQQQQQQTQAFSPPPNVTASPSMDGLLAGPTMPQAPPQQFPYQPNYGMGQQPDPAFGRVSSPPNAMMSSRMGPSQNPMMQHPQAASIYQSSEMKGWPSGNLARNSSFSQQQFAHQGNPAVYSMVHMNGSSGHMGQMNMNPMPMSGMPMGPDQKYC
SRC1 inh = inhibits human SRC1 coactivator | Q15788 | HEK293 GAL4-SRC1 luciferase reporter, luminescence | inhibition, % at 3.6 µM | 360,000 compounds, 0.12% hits;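 active = inhibition above the campaign mean plus 3 SD, with each screening campaign given its own cutoff, cut at about 60% in these data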
COUP-TFII inh = NR2F2 (human) inhibition, primary screen; P24468; HEK293T NGFI-A luciferase reporter, luminescence; inhibition, % at 8.6 µM; 370,000 compounds, 0.7% hits; AID 686940;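 active = inhibition above a per-plate cutoff, mean inhibition of test wells between control levels plus 3 SD, cut at about 38% in these data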;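 note: cells cotransfected with COUP-TFII expression vector driving the NGFI-A reporter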
Gli-Sufu block = blocks Gli-Sufu signaling in a luciferase reporter. inhibition, % at 5 µM. AID 588413. Sufu-KO-LIGHT fibroblasts, Gli luciferase reporter luminescence. 340,000 compounds, 0.74% hits;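 active = inhibition above about 55%, limit read from the data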
NCOA2 inhibitor = human SRC2 (NCOA2) inhibition. Q15596. HEK293 GAL4-SRC2 luciferase reporter, luminescence. inhibition, % at 9 µM. 370,000 compounds, 0.17% hits. AID 651957;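 active = inhibition above the mean inhibition of all tested compounds plus 3 SD, set per campaign, cut at about 52% in these data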
Gli-Sufu confirm = confirmation of Gli-SUFU pathway antagonists | shares compounds with Gli-Sufu block | Sufu-KO-LIGHT cells, Gli luciferase reporter, luminescence | inhibition, % at 5 µM | 2,500 compounds, 40% hits | AID 602428;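 active = mean inhibition at 5 µM reaching about 45%, limit read from the data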
SufuKO cytotox = counter-screen for Gli-SUFU antagonists: cytotoxicity. cytotoxicity, % at 5 µM. 2,500 compounds, 32% hits. shares compounds with Gli-Sufu block. Sufu-KO-LIGHT cells cytotoxicity, ATP luminescence. AID 651994;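 active = mean cytotoxicity at 5 µM above about 25%, limit read from the data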;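 note: cells exposed to compound overnight for roughly 16 to 18 hours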
Wnt3a counter = Wnt3a reporter inhibition counter-screen | inhibition, % at 6.25 µM | 2,500 compounds, 20% hits | shares compounds with Gli-Sufu block | Wnt-LIGHT cells, Wnt3a-driven luciferase reporter, luminescence;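 active = mean inhibition above about 25%, limit read from the data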
A number is an active result; 0 = inactive; - = no result given.

SMILES	LRH-1 inv ag	NCOA3 inh	SRC1 inh	COUP-TFII inh	Gli-Sufu block	NCOA2 inhibitor	Gli-Sufu confirm	SufuKO cytotox	Wnt3a counter
Cc1ccc(C)c(-c2csc(NC(=O)C3=COCCO3)n2)c1	0	0	0	0	62.8	0	62.9	0	0
COc1ccc(/C=C/C(=O)NC2=NCCS2)c(OC)c1	-	-	-	0	-	-	-	-	-
COc1ccc(S[C@]2(C(=O)N3CCCC3)CC(=O)N(P(=O)(OC)OC)[C@@H]2c2ccc(OC)cc2)cc1	-	-	-	0	-	0	-	-	-
O=C(N/N=C/C(Br)=C/c1ccccc1)c1ccncc1	0	0	0	0	0	0	-	-	-
O=[N+]([O-])c1ccc(-c2ccc(S(=O)(=O)NCCN3CCCC3)cc2)cc1	0	0	0	0	0	0	0	0	0
COc1ccc(C(=O)NCCN(C)C)c2nc3ccccc3cc12	0	0	0	0	63.5	0	70.4	38.5	0
Cc1cc(C)cc(OCC(=O)NCC2CCCO2)c1 (stereo unspecified)	0	0	0	0	71	0	0	0	38
O=C(OCCOc1ccc(Cl)cc1)c1cc(S(=O)(=O)N2CCCCC2)ccc1N1CCOCC1	0	0	0	0	69	0	68	32	26
CC1=Nc2cccc3cccc(c23)N1C	0	0	0	0	70.5	0	89.2	0	0
CC1CCC(C(C)C)C(OCC(O)CN2CCOCC2)C1 (stereo unspecified)	0	0	0	0	0	0	0	0	0
CC(C)(C)NC(=O)C(c1cccnc1)N(C(=O)c1cccs1)c1ccc(C(C)(C)C)cc1 (stereo unspecified)	-	-	-	0	-	-	-	-	-
Cc1cccc(OCC(=O)Nc2ccc(S(=O)(=O)N3CCCC3)cc2)c1	0	0	0	0	0	0	-	-	-
CN1/C(=C\C(=S)NC(=O)c2ccccc2Cl)C(C)(C)c2ccccc21	0	0	0	0	72.9	0	55.1	31.3	30.1
OC1(c2cccs2)CN(c2ccc(Cl)cc2)C2=[N+]1CCCC2 (stereo unspecified)	0	0	0	0	0	0	-	-	-
CSc1ccc(-c2cnc(N3CCC(C(N)=O)CC3)s2)cc1	-	-	-	0	-	-	-	-	-
CC(C)c1nc(N(C)S(C)(=O)=O)nc(-c2ccc(F)cc2)c1/C=C/[C@H](O)C[C@@H](O)CC(=O)O	-	-	-	0	-	0	-	-	-
O=C(N/N=C\c1ccc(-c2ccccc2[N+](=O)[O-])o1)C1COc2ccccc2O1 (stereo unspecified)	0	0	0	0	0	0	-	-	-
COc1ccc(NS(=O)(=O)c2ccc3c(c2)N(C(C)=O)CC(C)S3)c(OC)c1 (stereo unspecified)	0	0	0	0	0	0	0	0	0
COCCN(C[C@@H]1[C@H](c2ccccc2)[C@H](CO)N1c1nc(C)c(C)s1)S(=O)(=O)c1ccccc1[N+](=O)[O-]	-	-	-	0	-	0	-	-	-
O=C(CCc1ccccc1-c1ccccc1CCNC(=O)c1ccc(F)c(F)c1)NCc1ccccc1	-	-	-	0	-	0	-	-	-
CCCCCn1nnnc1C1(C)CCSCC(=O)N1Cc1ccco1 (stereo unspecified)	-	-	-	0	-	0	-	-	-
Cc1ccc(C(=O)N2CCCC(N(C)Cc3ccccc3)C2)s1 (stereo unspecified)	0	0	0	0	95	0	0	0	0
COc1ccc(Nc2sc(C(=O)c3ccc(Cl)cc3)c(N)c2C(=O)Nc2ccccc2OC)cc1	0	0	0	0	0	0	-	-	-
CC(C)(Oc1ccc(Cl)cc1)C(=O)Nc1ccc2oc(=O)ccc2c1	0	0	0	0	0	0	-	-	-
Cc1cccc(C)c1NC(=S)N(CCN1CCCCCC1)Cc1ccco1	0	0	0	0	0	0	0	0	0
SMILES	LRH-1 inv ag	NCOA3 inh	SRC1 inh	COUP-TFII inh	Gli-Sufu block	NCOA2 inhibitor	Gli-Sufu confirm	SufuKO cytotox	Wnt3a counter
Cc1cc(C(=O)NC2CCCN(Cc3ccc(Cl)cc3)C2)n(C)n1 (stereo unspecified)	0	0	0	0	57	0	0	0	0
COC(=O)c1c[nH]c2c1-c1cc(C(=O)OCc3ccccc3)n(S(=O)(=O)c3ccc(C)cc3)c1C(=O)C2=O	0	0	0	0	55	0	76	51	100
CCOC(=O)C1=C(C)NC(C)=C(C(=O)OCC)C1c1ccc(C)o1	0	0	0	0	59	0	0	27	0
COc1cc(/C=C2/NC(=O)N(Cc3ccccc3F)C2=O)ccc1O	0	0	0	0	71	0	54	0	37
CN1/C(=C\C(=S)Nc2ccccc2)C(C)(C)c2ccccc21	0	0	0	0	64.6	0	73.9	0	28.2
COc1cc(OC)cc(C(=O)OCC(=O)c2ccc(S(=O)(=O)N3CCCCC3)cc2)c1	0	0	0	0	95.8	0	0	0	0
CSc1nc(N)nc2c1ncn2CC(=O)N1CCN(Cc2c(C)cc(C)cc2C)CC1	0	0	0	51.4	0	0	62.0	26.7	43.7
CCN1CCN(Cc2ccc(NC(=O)c3ccc(C)c(NC(=O)c4nccn4C)c3)cc2C(F)(F)F)CC1	0	0	0	0	0	0	-	-	-
CCOCCCNC(=O)c1ccc2c(c1)ncn2-c1ccccc1OC	0	0	0	0	60.9	0	0	0	0
Cn1c(=O)c2c(nc(NCc3ccco3)n2Cc2ccc(Cl)cc2Cl)n(C)c1=O	0	0	0	0	67	0	67	29	0
CCN(Cc1ccccc1)C(=O)Cn1cnc2c1c(=O)n(C)c(=O)n2C	0	0	0	0	58.7	0	0	0	0
Cc1ccc2c(c1)C(=O)CC(O)(C(F)F)O2 (stereo unspecified)	0	0	0	0	55	0	0	0	0
Cc1cc(N2CCN(c3nc(-c4ccc([N+](=O)[O-])cc4)cs3)CC2)c2ccccc2n1	0	0	0	0	63.1	0	0	0	0
O=C(N[C@H]1C/C=C\C[C@@H](CC(=O)N(CCO)Cc2ccccc2)C(=O)N[C@H](Cc2c[nH]c3ccccc23)COC1=O)OCC1c2ccccc2-c2ccccc21	0	0	0	0	0	0	52.0	0	0
COc1ccc(NC(=O)c2c(Nc3ccccc3)sc(C(=O)c3ccc(F)cc3)c2N)cc1	0	0	0	0	75	0	85	35	81
CN1N=C(N)c2cn(C3OC(COP(=O)(O)O)C(O)C3O)c3ncnc1c23 (stereo unspecified)	0	0	0	0	89	0	86	63	71
COc1ccc(CC(=O)N2CCCc3ccccc32)cc1OC	0	0	0	0	91.1	0	0	0	0
CC(C)C[C@@H]1COc2cc(Br)ccc2S(=O)(=O)N1Cc1cn(CC2CCCCC2)nn1	-	-	-	0	-	0	-	-	-
CCCCNC(=O)C[C@H]1C[C@@]2(C(=O)OC)C(=C[C@H](C(C)C)O[C@@H]2C2CC2)N(Cc2ccc3c(c2)OCO3)C1=O	-	-	-	0	-	0	-	-	-
